Activity calls are given as the source filed them.

This passage reports composite z-score and composite Z-score results from PubChem BioAssay.

One test deals with Albumin (Bos taurus) (UniProt P02769). Briefly: bovine serum albumin binders on microarray, profiling panel, artefact control for SMM control protein annotation, biochemical, small-molecule microarray, Alexa647 label, 635/667 nm fluorescence (AID 1118).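 Also: score merges 667 nm emission intensity and signal-to-noise per printed compound spot.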 To be noted: BSA-A647 binding, fluorescence 635 nm, higher = more signal.
Chain of Albumin (Bos taurus) (P02769 whole entry, looked up): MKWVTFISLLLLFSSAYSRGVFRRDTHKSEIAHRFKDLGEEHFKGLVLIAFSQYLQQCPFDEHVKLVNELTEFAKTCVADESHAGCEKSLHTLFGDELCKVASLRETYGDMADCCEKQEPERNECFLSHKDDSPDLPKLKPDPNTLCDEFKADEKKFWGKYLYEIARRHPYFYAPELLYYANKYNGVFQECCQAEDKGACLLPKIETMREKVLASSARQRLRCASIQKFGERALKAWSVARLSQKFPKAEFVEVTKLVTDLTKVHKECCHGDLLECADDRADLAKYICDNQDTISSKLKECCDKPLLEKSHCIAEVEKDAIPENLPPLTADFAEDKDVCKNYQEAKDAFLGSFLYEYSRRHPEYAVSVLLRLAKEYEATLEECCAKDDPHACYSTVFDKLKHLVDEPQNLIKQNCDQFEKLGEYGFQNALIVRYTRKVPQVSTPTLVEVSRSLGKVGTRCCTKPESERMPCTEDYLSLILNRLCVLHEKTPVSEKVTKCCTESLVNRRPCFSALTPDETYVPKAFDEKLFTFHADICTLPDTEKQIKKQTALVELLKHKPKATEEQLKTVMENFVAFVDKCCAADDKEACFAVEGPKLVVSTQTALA
A short description of test [1]: small-molecule microarray binders of probe aXIP, primary screen, biochemical, NeuroSMM set, 635/667 nm fluorescence (AID 1119).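 Also: probe is the protein aXip251-270 applied at 1 µg/mL to compound-printed slides; binding of probe to printed compounds measured as 667 nm fluorescence plus signal to noise.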 To be noted: higher = more signal, called active from +8 up or from −8 down.
Test [2] in a line: small-molecule binders of probe aNOTCH3, primary screen, biochemical, small-molecule microarray, 635/667 nm fluorescence (AID 1120).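 Also: probe is a biotin-tagged antibody raised against NOTCH3 rather than NOTCH3 protein; score merges spot fluorescence near 667 nm with spot signal to noise.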 Conditions: higher = more signal.
Test [3] in a line: small-molecule binders of probe aNOTCH2, primary screen, biochemical, small-molecule microarray, 635/667 nm fluorescence (AID 1121).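 Also: score merges feature fluorescence read at 667 nm with its signal to noise.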 To be noted: higher = more signal.
Test [4] deals with Carbonic anhydrase 2 (Homo sapiens) (UniProt P00918). Nature of the test: CAII small-molecule binders, profiling panel, biochemical, small-molecule microarray, Alexa647-labelled CAII (AID 1122). Conditions: CAII-A647 binding fluorescence, higher = more signal.
Test [5] is described as follows: COS7 lysate on small-molecule microarray, probe aHis, 635 nm (AID 1123).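 Also: z-score combines 667nm fluorescence intensity with signal-to-noise per printed compound spot.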 Conditions: COS7 cell lysate, fluorescence, higher = more signal.
The nature of test [6]: compound binding in COS7 lysate, probe aLAP1, primary screen, cell lysate, small-molecule microarray (AID 1124).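 Also: lysate comes from COS7 cells expressing LAP1 and is applied at 0.3 µg/mL; score merges spot fluorescence near 667 nm with signal-to-noise over triplicate slides.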 To be noted: probe aLAP1, fluorescence, higher = more signal.
The test system of a further test is Sam68 (KHDRBS1). Briefly: Sam68 small-molecule binders, primary screen, biochemical, small-molecule microarray, 635 nm fluorescence (AID 1125).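 Also: score merges 667 nm channel intensity with signal to noise over triplicate slides.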 To be noted: small-molecule microarray binding, higher = more signal.
The test system of test [7] is Chordin-like protein 2 (CHRDL2). Briefly: CHRDL2 small-molecule binders, primary screen, biochemical, small-molecule microarray, 635 nm fluorescence (AID 1126).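 Also: printed compound slides probed with Chrdl2 protein at 4 µg/mL for 1 h at 4 C; score merges 667 nm emission intensity with signal to noise over three replicate slides.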 To be noted: small-molecule microarray binding, fluorescence 635 nm; higher = more signal.
Test [8] deals with Concanavalin-A (Canavalia ensiformis) (UniProt P02866). Briefly: ConA small-molecule binders, primary screen, artefact control for SMM control protein annotation, biochemical, small-molecule microarray, Alexa647 label, 635 nm (AID 1127).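 Also: z combines 667 nm emission intensity with signal-to-noise across three replicate slides.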 To be noted: ConA-A647 binding fluorescence, higher = more signal.
Chain of Concanavalin-A (Canavalia ensiformis) (P02866 whole entry, looked up): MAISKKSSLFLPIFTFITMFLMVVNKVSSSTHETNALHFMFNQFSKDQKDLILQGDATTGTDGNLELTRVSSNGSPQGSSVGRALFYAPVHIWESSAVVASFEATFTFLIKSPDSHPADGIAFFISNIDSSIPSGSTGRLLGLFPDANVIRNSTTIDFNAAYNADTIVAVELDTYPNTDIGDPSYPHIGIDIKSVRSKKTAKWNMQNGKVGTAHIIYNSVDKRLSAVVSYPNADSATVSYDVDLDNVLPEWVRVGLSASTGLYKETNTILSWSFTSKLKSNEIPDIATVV

As to `C#CCCCON=C1C[C@@H](O)[C@@H](O)[C@@H]2[C@@H]3C(=O)N(C(C)(C)C)C(=O)[C@@H]3CC[C@@H]12`, the composite z-score with Albumin (Bos taurus) was 0.0601; in test [2], 0.0137; in test [3] it was -0.123; in test [4], -0.219; in test [5], 0.496; in test [6], 0.485. Besides, the composite z-score in the test on Sam68 (KHDRBS1) is -0.161; in test [7], 0.888; in test [8] it was -0.616. The composite Z-score in [1] was -0.0448 (inactive).
Take `C[C@H]1COC(=O)[C@@H]2CCCN2C(=O)[C@@H](C)COC(=O)[C@H](Cc2ccccc2)NC1=O`: the composite z-score is -0.0588 with Albumin (Bos taurus); -0.0647 in [2]; -0.126 in test [3]; 0.294 in test [4]; 0.403 in [5]; 0.137 in test [6]. Besides, the composite z-score was found to be 0.957 with Sam68 (KHDRBS1), 0.211 in test [7] and 0.476 in test [8]. Besides, the composite Z-score in test [1] is -0.21 (inactive).
Turning to `CCC=CCCC(OC(=O)c1ccc(Br)cc1)C1=CCCCC1=O` (stereo not given), the composite z-score in the test with Albumin (Bos taurus) is 0.231; in test [2] it was 0.0836; in [3], -0.102; in test [4] it was 0.696; in test [5], 0.678; in test [6], 0.0079. Besides, the composite z-score is 0.776 in the test with Sam68 (KHDRBS1), 1.02 in [7] and -0.297 in test [8]. Moreover, the composite Z-score in test [1] is -0.0549 (inactive).
Consider `O=C(NN=C1C[C@@H](O)[C@@H](O)[C@@H]2[C@@H]3C(=O)N(C4CCCCC4)C(=O)[C@@H]3CC[C@H]12)OCc1ccccc1`, for which the composite z-score with Albumin (Bos taurus) was 0.885; in [2] it was 0.273; in test [3], 0.179; in test [4], 0.0928; in [5], 0.206; in test [6] it was 0.947. In addition, the composite z-score in the test on Sam68 (KHDRBS1) is -0.337; in test [7], 0.209; in test [8], -0.465. The composite Z-score in [1] was -0.229 (inactive).
For `CON=C[C@@H](C)[C@H](OCc1ccccc1)C(C)C`, the composite z-score with Albumin (Bos taurus) was -0.784; in test [2], -0.0647; in test [3], -0.162; in [4] it was -0.269; in [5], -0.606; in [6], -0.0291. Besides, the composite z-score with Sam68 (KHDRBS1) is -0.295; in [7] it was 0.54; in [8], -0.413. In addition, the composite Z-score in test [1] was -0.47 (inactive).
For the molecule `CCN1C(=O)[C@@H]2[C@H]3C(=CC[C@@H]2C1=O)C1(OCCCO1)[C@H]1O[C@H]1[C@H]3O`, the composite z-score is 0.488 in the test with Albumin (Bos taurus); 0.162 in test [2]; -0.0948 in test [3]; 0.429 in test [4]; 2.12 in [5]; 0.251 in test [6]. Further, the results for the composite z-score (with Sam68 (KHDRBS1); in test [7]; in test [8]) were 1.29, 0.333 and 1, respectively. Further, in test [1], the composite Z-score is 0.369 (inactive).
Turning to `COC(=O)CC=C[C@H](C)[C@@H](OCc1cccc(Br)c1)[C@@H](C)[C@H](OC)C1CCCCC1`, the composite z-score was -1.15 in the test with Albumin (Bos taurus); -0.0914 in [2]; -0.124 in test [3]; 0.0679 in test [4]; -0.504 in [5]; -0.0998 in test [6]. The composite z-score in the test on Sam68 (KHDRBS1) is -0.446; in test [7] it was 0.652; in test [8] it was -1.23. Besides, the composite Z-score in [1] was 0.143 (inactive).
Consider `CCO[C@H](c1cc(OC)cc([N+](=O)[O-])c1OC)[C@H](C)C=CCC(=O)OC`, for which the composite z-score in the test with Albumin (Bos taurus) is -0.424; in test [2], -0.0682; in [3] it was -0.122; in [4], -0.324; in test [5], -0.925; in [6], 0.251. Also, the results for the composite z-score (in the test on Sam68 (KHDRBS1); in [7]; in [8]) were 0.143, 0.516 and -0.221, respectively. In addition, the composite Z-score in test [1] was 0.277 (inactive).
Turning to `CCOC(=O)[C@H](CC(C)C)NC(=O)CCC1CC(OC(=O)NCc2cccc3ccccc23)CC2(CCCC(COC(=O)NCCOc3ccccc3)O2)O1` (stereo not given in full), the composite z-score in the test with Albumin (Bos taurus) was 0.496; in test [2] it was -0.0048; in [3], 0.0174; in [4], 0.533; in test [5] it was 0.684; in [6] it was 0.27. In addition, the composite z-score in the test with Sam68 (KHDRBS1) was found to be 1.32; in test [7], 0.412; in test [8] it was 1.06. Also, the composite Z-score in [1] is -0.309 (inactive).
`CCN1C(=O)[C@H]2[C@H]3[C@H](O)[C@H](O)CC(=NO[C@@H](C)c4cn([C@H](CO)Cc5ccccc5)nn4)[C@@H]3CC[C@H]2C1=O`: the composite z-score with Albumin (Bos taurus) was 0.233; in test [2], -0.0581; in [3], -0.184; in [4] it was 0.556; in test [5] it was 0.875; in [6] it was 0.547. Moreover, the composite z-score in the test on Sam68 (KHDRBS1) was found to be 1.28; in test [7], 0.399; in test [8], 0.941. Moreover, the composite Z-score in [1] is 0.299 (inactive).
In the case of `O=C1[C@H]2[C@H]3[C@H](O)[C@H](O)CC(=NOCc4ccccc4)[C@H]3CC[C@H]2C(=O)N1Cc1ccc2c(c1)OCO2`, the composite z-score is 0.116 in the test with Albumin (Bos taurus); 0.0116 in test [2]; -0.146 in [3]; -0.0448 in [4]; 1.1 in test [5]; 0.148 in test [6]. Also, the figures for the composite z-score (in the test with Sam68 (KHDRBS1); in test [7]; in test [8]) were -0.18, 0.408 and -0.261, respectively. In addition, in test [1], the composite Z-score is -0.192 (inactive).
Regarding `CCc1cc2c(nc1CC)CCN(CCC(C)=NOC[C@H]1O[C@H](c3ccccc3)C=C[C@@H]1Oc1ccc(OC)cc1)C2`, the composite z-score in the test with Albumin (Bos taurus) is 0.184; in [2] it was -0.0311; in test [3] it was -0.155; in test [4], 0.787; in test [5], 0.552; in test [6], 0.056. Besides, the figures for the composite z-score (in the test on Sam68 (KHDRBS1); in test [7]; in test [8]) were 0.292, -0.0913 and 0.208, respectively. In addition, the composite Z-score in test [1] is -0.0263 (inactive).
Regarding `COC(=O)CC=C[C@@H](C)[C@@H](C=NOCC[C@@H]1C=C[C@H](OC(C)=O)[C@@H](COC(C)=O)O1)NS(=O)(=O)c1ccc(C)cc1`, the composite z-score is -0.361 in the test with Albumin (Bos taurus); 0.132 in test [2]; -0.0938 in test [3]; -0.297 in [4]; -0.309 in test [5]; 0.195 in [6]. In addition, the results for the composite z-score (in the test with Sam68 (KHDRBS1); in [7]; in test [8]) were 0.854, 0.687 and -2.79, respectively. Besides, the composite Z-score in [1] was 0.366 (inactive).
Consider `CC(C)CON=C1C[C@@H](O)[C@@H](O)[C@@H]2[C@@H]3C(=O)N(c4ccc(F)cc4F)C(=O)[C@@H]3CC[C@H]12`, for which the composite z-score with Albumin (Bos taurus) is 0.541; in test [2] it was -0.122; in [3] it was -0.17; in [4], 0.501; in test [5], 0.602; in test [6], 0.311. For the same molecule, the composite z-score with Sam68 (KHDRBS1) stood at 1.28; in test [7], 0.554; in [8], 0.303. In addition, in test [1], the composite Z-score is 0.109 (inactive).
As to `CCOC(=O)NN=C1C[C@@H](O)[C@@H](O)[C@@H]2[C@@H]3C(=O)N(c4ccc(F)cc4F)C(=O)[C@@H]3CC[C@@H]12`, the composite z-score with Albumin (Bos taurus) is 0.66; in [2], -0.144; in [3] it was -0.156; in test [4], -0.103; in test [5], 0.218; in test [6] it was 0.196. In addition, the values for the composite z-score (in the test with Sam68 (KHDRBS1); in test [7]; in test [8]) were 0.591, 0.312 and 0.307, respectively. The composite Z-score in [1] is 0.16 (inactive).
As to `COC(=O)CC=C[C@@H](C)[C@@H](C=NO[C@H](C)c1cn([C@H](CO)Cc2ccccc2)nn1)NS(=O)(=O)c1ccc(C)cc1`, the composite z-score is 0.749 with Albumin (Bos taurus); 0.0242 in test [2]; -0.118 in [3]; -0.276 in test [4]; -0.0104 in test [5]; 0.78 in test [6]. In addition, the figures for the composite z-score (with Sam68 (KHDRBS1); in [7]; in test [8]) were 0.566, 0.437 and 0.837, respectively. The composite Z-score in [1] was 0.863 (inactive).
As to `COC(=O)[C@H](C)NC(=O)CCC1CC(OC(=O)NCc2ccc3c(c2)OCO3)CC2(CCCC(COC(=O)NCc3cccc(C(F)(F)F)c3)O2)O1` (stereo not given in full), the composite z-score in the test with Albumin (Bos taurus) was 0.133; in test [2] it was -0.0014; in test [3] it was -0.133; in test [4] it was 0.424; in test [5] it was 1.08; in test [6] it was 0.234. Besides, the composite z-score is 1.02 in the test with Sam68 (KHDRBS1), 0.301 in test [7] and 0.746 in test [8]. For the same molecule, in test [1], the composite Z-score was 0.298 (inactive).
